Test results as given in PubChem BioAssay (NCI).
The panel holds about 83,000 compounds, 20% with a hit somewhere; the sample as a whole holds those more often.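 Plates (96-well) were seeded with cells, treated with compound at one concentration, and incubated for 48 hours before percent growth was determined.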 Calls of active or inactive are those of the source. How the source made its calls: active means growth percent below 10; inactive means the rest.

How the values were obtained:
Test in all cases: NCI-60 one-dose screen, 48 h (100 = growth as untreated, 0 = no growth, -100 = all killed)
Details in all cases: 10 µM unless noted
[1] = system: NCI-H23 lung
[2] = system: NCI-H322M lung
[3] = system: HOP-62 NSCLC
[4] = system: NCI-H460 lung
[5] = system: HOP-92 NSCLC
[6] = system: NCI-H522 lung
[7] = system: A549/ATCC NSCLC
[8] = system: 786-0 renal
[9] = system: COLO 205 colon
[10] = system: DU-145 prostate
[11] = system: K-562 leukemia
[12] = system: MALME-3M melanoma
[13] = system: MDA-MB-231 breast
[14] = system: RXF 393 renal
[15] = system: SF-268 CNS
[16] = system: SF-295 CNS
[17] = system: SF-539 CNS
[18] = system: UACC-257 melanoma
[19] = system: M14 melanoma
[20] = system: HCT-15 colon

Measured: growth

COc1cc(/C=C2\CCC/C(=C\c3cc(CN4CCCCC4)c(O)c(OC)c3)C2=O)cc(CN2CCCCC2)c1O
inactive: [1] 74.6% | [2] 85.9% | [3] 88.1% | [4] 72.7% | [5] 47% | [6] 87% | [7] 89.7% | [8] 72.4% | [9] 88.4% | [10] 83.1% | [11] 38.8% | [12] 90.3% | [13] 69.3% | [14] 61.7% | [15] 73.5% | [16] 96.8% | [17] 73% | [18] 95.4% | [19] 99% | [20] 52.3%

CC(C)CCNCC(O)Cn1c2ccccc2c2ccccc21 (stereo not given)
inactive: [1] 25.4% | [2] 30.7% | [3] 18.1% | [6] 20.3% | [7] 11.9% | [8] 25.2% | [13] 41.6% | [15] 30.7% | [17] 16.1% | [19] 11.8% | [20] 14.9%
active: [4] 1.52% | [5] -13.7% | [9] 2.79% | [10] 9.71% | [11] 1.84% | [12] -12.3% | [14] 8.43% | [16] -40% | [18] 1.45%

CN1C(=O)N(C)C2C1NN=c1s/c(=C\c3c[nH]c4ccccc34)c(=O)n12 (stereo not given)
inactive: [1] 38.7% | [2] 50.4% | [3] 49.2% | [5] 114% | [6] 11.5% | [7] 24.3% | [8] 23.4% | [12] 60.6% | [13] 34.7% | [14] 44.5% | [15] 39.1% | [16] 12.8% | [18] 79.5% | [19] 12.3% | [20] 11.8%
active: [4] 1.56% | [9] -53.4% | [10] 5.09% | [11] 8.94% | [17] 2.32%

COc1cc(/C=C/C(=O)c2c(C)nc3ccccc3c2/C=C/c2ccccc2)cc(OC)c1OC
active: [4] -33.3% | [6] -21% | [7] 8.71% | [9] 4.78% | [10] -0.597% | [11] 6.02% | [13] -0.432% | [14] -17.2% | [17] 1.35% | [19] -6.24% | [20] -6.23%
inactive: [1] 10.9% | [2] 21% | [3] 22.2% | [5] 14.6% | [8] 18.2% | [12] 36.3% | [15] 25.9% | [16] 29.8% | [18] 42.1%

O=S1(=O)N(Cc2ccccc2)[C@@H](Cc2ccccc2)[C@H](O)[C@H](O)[C@H](Cc2ccccc2)N1Cc1ccccc1
inactive: [2] 12.6% | [3] 18.4% | [15] 25.3%
active: [1] 1.32% | [4] -44.8% | [5] 4.2% | [6] 9.21% | [7] 6.12% | [8] -1.43% | [9] -0.273% | [10] -23.4% | [11] 3.12% | [12] -14.2% | [13] -7.98% | [14] -40.8% | [16] -11.2% | [17] -5.16% | [18] -22.1% | [19] -2.4% | [20] 3.16%

O=C(O)CCCN1C(=O)C2C3CCC(C3)C2C1=O (stereo not given)
inactive: [1] 101% | [2] 107% | [3] 109% | [4] 116% | [5] 107% | [6] 88% | [7] 104% | [8] 106% | [9] 119% | [10] 115% | [11] 105% | [12] 96% | [13] 130% | [14] 83.8% | [15] 107% | [16] 109% | [17] 103% | [18] 111% | [19] 105% | [20] 103%

CCOC(=O)c1c(C=O)nc2ccccc2c1/C=C/c1ccc(Cl)cc1
inactive: [1] 100% | [2] 99.8% | [3] 103% | [4] 100% | [5] 92.8% | [6] 78.8% | [7] 96.4% | [8] 106% | [9] 119% | [10] 96.3% | [11] 61.7% | [12] 100% | [13] 87.7% | [14] 99.5% | [15] 91.2% | [16] 101% | [17] 90.9% | [18] 105% | [19] 91.6% | [20] 89.6%

CCOC(=O)C1=CN(C)C=C(C(=O)OCC)C1c1cc(Br)c(OCC)c(OC)c1
inactive: [1] 65.9% | [2] 98.6% | [3] 55.6% | [4] 34.5% | [6] 52.2% | [7] 66.1% | [8] 59.9% | [10] 84% | [13] 36.8% | [14] 49.9% | [15] 73.3% | [17] 58.9% | [20] 14.7%
active: [5] 2.87% | [9] -59.7% | [11] -20.4% | [12] -1.58% | [16] -47.3% | [18] -50% | [19] -37.3%
